Results published in PubChem BioAssay (NCI).
Several values for one entry are separate records, joined by “and”; a condition that tells them apart may be missing. Equal values may be shown once. This is part of a sample that, as a whole, favours compounds with a hit. Of some 79,000 tested, about 15% had one in any assay. Activity calls are given as the source filed them. No stated cut-off is given here; in the data, active means growth inhibition above about 70%; inactive means the rest.

Legend:
[1] = NCI Yeast Anticancer Drug Screen. Data for the mec2-1 strain (AID 157); conditions: S. cerevisiae mec2-1 strain, at 50.0 µM, stronger effect = higher value
Procedure, shortened: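 Vehicle-treated cultures served as reference for growth inhibition of compound-exposed mec2-1 yeast.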

[2] = NCI Yeast Anticancer Drug Screen. Data for the sgs1 mgt1 strain (AID 161);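 further: 0% = growth of cultures given vehicle only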; conditions: S. cerevisiae sgs1 mgt1 strain, at 50.0 µM, stronger effect = higher value
Procedure, shortened: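 Genetically altered yeast, compound exposure, growth inhibition relative to vehicle.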

[3] = NCI Yeast Anticancer Drug Screen. Data for the cln2 rad14 strain (AID 165);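 further: 0% = growth equal to vehicle treated cultures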; conditions: S. cerevisiae cln2 rad14 strain, at 50.0 µM, stronger effect = higher value
Procedure, shortened: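 Each compound was tested on cln2 rad14 yeast. Inhibition of growth was calculated against vehicle-exposed controls.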

[4] = NCI Yeast Anticancer Drug Screen. Data for the bub3 strain (AID 167); conditions: S. cerevisiae bub3 mutant strain, at 50.0 µM, stronger effect = higher value
Procedure, shortened: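 Mutant yeast screening strain plus compound; vehicle-treated cultures serve as the 0% inhibition reference.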

[5] = NCI Yeast Anticancer Drug Screen. Data for the mlh1 rad18 strain (AID 175); conditions: S. cerevisiae mlh1 rad18 strain growth inhibition; at 50.0 µM; stronger effect = higher value
Procedure, shortened: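 Vehicle-treated cultures served as the reference for growth inhibition in a yeast strain carrying DNA damage repair alterations exposed to each compound.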

[6] = NCI Yeast Anticancer Drug Screen. Data for the rad50 strain (AID 155);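 further: 0% = growth of vehicle-only cultures of the same strain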; conditions: S. cerevisiae rad50 strain growth inhibition; at 50.0 µM; stronger effect = higher value
Procedure, shortened: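 Vehicle-treated cultures provide the reference for the growth inhibition reported for compound-exposed, repair-deficient yeast.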

Question: Which results are given for `COc1cc2oc3c(c(=O)c2c(O)c1/C=C/C(C)C)CCC(C)(C)Oc1cc(O)ccc1-3`?
Answer: growth inhibition [1]: 11.1% (inactive); growth inhibition [2]: 49% (inactive); growth inhibition [3]: 47.3% (inactive); growth inhibition [4]: 39.5% (inactive); growth inhibition [5]: -26.4% (inactive)

Question: For `O=C1NC(N/N=C\C(O)C(O)C(O)C(O)CO)=N/C1=C\c1ccc(Cl)cc1` (stereo not given), which growth inhibition [1] is on record?
Answer: 30.6% (inactive)

Question: And the growth inhibition [4]?
Answer: 24.4% (inactive)

Question: And the growth inhibition [5]?
Answer: 17.6% (inactive)

Question: For `C=CC(COC(=O)C(C)(C)OC(C)=O)c1ccc(OC(=O)C(C)C)c(OC)c1` (stereo not given), which growth inhibition [1] is on record?
Answer: -2.75% (inactive)

Question: What about the growth inhibition [2] of the same compound?
Answer: 20.4% (inactive)

Question: And the growth inhibition [3]?
Answer: -12.3% (inactive)

Question: And the growth inhibition [4]?
Answer: -9% (inactive)

Question: Which results are given for `COc1ccc(NC(=S)N(C)C)cc1`?
Answer: growth inhibition [6]: 19.5% (inactive); growth inhibition [5]: 3.1% (inactive)

Question: Which growth inhibition [1] does the source give for `C/C=C1\NC(=O)[C@H]2CSSCCC=C[C@H](CC(=O)N[C@H](C(C)C)C(=O)N2)OC(=O)[C@H](C(C)C)NC1=O` here?
Answer: 35.4% (inactive)

Question: What about the growth inhibition [2] of the same compound?
Answer: 26.1% (inactive)

Question: And the growth inhibition [3]?
Answer: 51.6% (inactive)

Question: What about the growth inhibition [4] of the same compound?
Answer: 58.4% (inactive)

Question: What about the growth inhibition [5] of the same compound?
Answer: 33.5% (inactive)

Question: With `O=Cc1ccc2c(c1Cl)C(=O)c1ccccc1C2=O` as the compound, how does the growth inhibition [6] read?
Answer: 51% (inactive)

Question: What about the growth inhibition [5] of the same compound?
Answer: 68.3% (inactive)

Question: Which growth inhibition [6] does the source give for `COc1ccc(/C=N/N2C(=O)c3ccccc3C2=O)cc1OC` here?
Answer: 21% (inactive)

Question: What about the growth inhibition [5] of the same compound?
Answer: 6.3% (inactive)

Question: With `N#CC1(C#N)N[C@@H](c2ccsc2)[C@H]2C(=O)N(c3ccccc3)C(=O)[C@H]21` as the compound, how does the growth inhibition [1] read?
Answer: -8.2% (inactive)

Question: And the growth inhibition [2]?
Answer: 3.75% (inactive)

Question: And the growth inhibition [4]?
Answer: -6.95% (inactive)

Question: What about the growth inhibition [5] of the same compound?
Answer: -4.05% (inactive)

Question: Which results are given for `Nc1n[nH]c(=S)n1-c1ccc(Cl)cc1`?
Answer: growth inhibition [6]: -14.3% (inactive); growth inhibition [5]: -13% (inactive)

Question: Which results are given for `CC1CCN(c2ccc([N+](=O)[O-])cc2)CC1`?
Answer: growth inhibition [6]: -17.6% (inactive); growth inhibition [5]: -9.05% (inactive)

Question: With `Clc1cccc(Cl)c1Br` as the compound, how does the growth inhibition [1] read?
Answer: -26.2% (inactive)

Question: What about the growth inhibition [5] of the same compound?
Answer: 16.9% (inactive)

Question: Which results are given for `OCc1ccccn1`?
Answer: growth inhibition [1]: 3.45% (inactive); growth inhibition [2]: -4.65% (inactive); growth inhibition [4]: -3.95% (inactive)

Question: For `COc1cc(C(=O)N/N=C/c2ccc(N(C)C)cc2)cc(OC)c1OC`, which growth inhibition [6] is on record?
Answer: -32.2% (inactive)

Question: And the growth inhibition [5]?
Answer: -20.8% (inactive)

Question: For `O=C(CN1CCOCC1)Nc1cccc(C(F)(F)F)c1`, which growth inhibition [6] is on record?
Answer: -33.7% (inactive)

Question: And the growth inhibition [5]?
Answer: -35.4% (inactive)

Question: With `CCOC(=O)C(CNc1ccccc1)C(=O)OCC` as the compound, how does the growth inhibition [6] read?
Answer: -25.4% (inactive)

Question: What about the growth inhibition [5] of the same compound?
Answer: -11.7% (inactive)

Question: What does the source list for `CN1C2CCC1CC(OC(=O)C(O)c1ccccc1)C2` (stereo not given)?
Answer: growth inhibition [1]: -3.75% (inactive); growth inhibition [2]: -27.9% (inactive); growth inhibition [4]: -35.8% (inactive); growth inhibition [5]: 7.45% (inactive)

Question: Which results are given for `CCO/C=N\C1=C(C#N)SC2=N/C(=C\c3ccc(OC)cc3)C(=O)N21`?
Answer: growth inhibition [1]: -25.1% (inactive); growth inhibition [2]: 7.35% (inactive); growth inhibition [4]: -2.1% (inactive); growth inhibition [5]: -57.8% (inactive)

Question: With `Cc1ccccc1Nc1n[nH]c(=S)s1` as the compound, how does the growth inhibition [6] read?
Answer: 46.1% (inactive)

Question: What about the growth inhibition [5] of the same compound?
Answer: 33% (inactive)

Question: Which growth inhibition [6] does the source give for `CCCN1CCc2cc(OC)c(OC)cc2C1Cc1ccc(OC)c(OC)c1` (stereo not given) here?
Answer: -13.8% (inactive)

Question: What about the growth inhibition [5] of the same compound?
Answer: -5.7% (inactive)

Question: For `C#Cc1c(-c2c[nH]c3ccccc23)ccc[n+]1C`, which growth inhibition [6] is on record?
Answer: -12.5% (inactive)

Question: What about the growth inhibition [5] of the same compound?
Answer: -24.4% (inactive)

Question: Which growth inhibition [1] does the source give for `CCOc1cc2c(cc1O)C=C[C@@H]1[C@@H]2CC[C@]2(C)[C@@H](O)CC[C@@H]12` here?
Answer: 2.15% (inactive)

Question: And the growth inhibition [3]?
Answer: 26.7% (inactive)

Question: And the growth inhibition [4]?
Answer: 18.7% (inactive)

Question: What about the growth inhibition [5] of the same compound?
Answer: 25.7% (inactive)

Question: Which growth inhibition [1] does the source give for `Fc1ccc(Nc2nc(Cl)c3[nH]cnc3n2)cc1Cl` here?
Answer: 1.45% (inactive)

Question: What about the growth inhibition [2] of the same compound?
Answer: 27.6% (inactive)

Question: And the growth inhibition [4]?
Answer: 32.6% (inactive)

Question: And the growth inhibition [5]?
Answer: -28.7% (inactive)

Question: For `CCCCCCC(C/C=C\CCCCCCCC(=O)OC)OC(C)=O` (stereo not given), which growth inhibition [1] is on record?
Answer: -16.7% (inactive)

Question: For `Nc1ccc2ccc(N)cc2c1`, which growth inhibition [5] is on record?
Answer: -33.1% (inactive)

Question: Which growth inhibition [5] does the source give for `Nc1nc([Se]c2nc(N)nc3c2ncn3C2OC(CO)C(O)C2O)c2ncn(C3OC(CO)C(O)C3O)c2n1` (stereo not given) here?
Answer: -32.2% (inactive)

Question: For `NCCSC(C[N+](=O)[O-])c1ccccc1Cl` (stereo not given), which growth inhibition [5] is on record?
Answer: 87.4% (active)

Question: With `O=C1c2ccccc2C(=O)N1/N=C/c1ccc2c(c1)OCO2` as the compound, how does the growth inhibition [1] read?
Answer: 10.2% (inactive)

Question: What about the growth inhibition [5] of the same compound?
Answer: 18.4% (inactive)

Question: Which growth inhibition [1] does the source give for `CC1CCN(c2ccc([N+](=O)[O-])cc2[N+](=O)[O-])CC1` here?
Answer: 3.85% (inactive)

Question: What about the growth inhibition [5] of the same compound?
Answer: 25.6% (inactive)

Question: Which results are given for `CCCCCCCCOC(=O)C(=O)C(C#N)c1ccccc1` (stereo not given)?
Answer: growth inhibition [1]: 6.3% (inactive); growth inhibition [5]: 10.2% (inactive)

Question: With `C[Si]1(C)N[Si](C)(C)N[Si](C)(C)N1` as the compound, how does the growth inhibition [1] read?
Answer: -19.6% (inactive)

Question: And the growth inhibition [5]?
Answer: 2.3% (inactive)

Question: With `OCCOCCOCCOCCO` as the compound, how does the growth inhibition [3] read?
Answer: -48.1% (inactive)

Question: With `O=c1c(=O)n(CCO)n(CCO)c(=O)n1CCO` as the compound, how does the growth inhibition [1] read?
Answer: -28.9% (inactive)

Question: And the growth inhibition [5]?
Answer: -18.1% (inactive)

Question: With `CC(=O)NC(C(=O)O)C(C)C.CC(=O)NC(C(=O)O)C(C)C.[NH-]C1CCCCC1[NH-].[Pt+2]` (stereo not given) as the compound, how does the growth inhibition [5] read?
Answer: 7.05% (inactive) and 50% (inactive)
